In the supplement of paper PMC4466236:
Over roughly 33,000 sequences, “E-score (dimensionless, -0.5 to 0.5)” has its median near -0.058; the highest 2% begin near 0.35. Shown is part of a subset that was picked to be rich in the highest values.

test system: MvaT; assay: PBM 8-mer E-score (mean of HK and ME arrays) (E-score (dimensionless, -0.5 to 0.5)); higher = stronger relative binding preference
Experimental: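 Protein binding microarray: GST-tagged full-length MvaT (P. aeruginosa PAO1) bound to two universal double-stranded 60-mer arrays (ME and HK), each with a constant 25-mer primer and a variable 35-mer region covering all 8-mers. The 8-mer E-score (rank-based, range -0.5 to 0.5, >0.45 = specific binding) is the mean of the two arrays.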

| Sequence | PBM 8-mer E-score |
| --- | --- |
| AACGAGAG | -0.094 |
| AGCCCTAT | -0.14 |
| AACAACTT | 0.358 |
| AAAAAATG | 0.0805 |
| AGAAATAG | 0.216 |
| CCTATTAG | 0.0715 |
| GATCGTGA | -0.153 |
| ATGACACG | -0.12 |
| ACACCCCC | -0.251 |
| GAAACGGA | -0.164 |
| GTTATTAA | 0.383 |
| CGAATAAA | 0.254 |
| AAAACCGC | 0.058 |
| AATATAAT | 0.449 |
| AAGCACAG | -0.107 |
| ACAGTTAT | 0.305 |
| GGAGCCAC | -0.325 |
| CCCGGGGA | -0.299 |
| GTATTTAA | 0.368 |
| CTAAATAG | 0.102 |
| AAGTATTC | 0.161 |
| AAAATTAG | 0.162 |
| CAATTTTA | 0.293 |
| CTCTATAC | 0.00646 |
| AACTTTAC | 0.275 |

| Sequence | PBM 8-mer E-score |
| --- | --- |
| CGATAGTC | -0.0515 |
| AAGTAATC | 0.186 |
| AAGTATAT | 0.399 |
| CATGTATA | 0.264 |
| AATAGAGA | 0.217 |
| GTAATTTA | 0.388 |
| GTAATAAA | 0.333 |
| GAATATAC | 0.298 |
| AGGAATGG | -0.0828 |
| AATATCAC | 0.407 |
| CATATACG | 0.143 |
| AAGTTAAG | 0.243 |
| ATTCATTA | 0.219 |
| AGAGGCGC | -0.328 |
| CCCATCGG | -0.267 |
| AGTTTATC | 0.144 |
| AATCCACA | 0.139 |
| AATACTAA | 0.356 |
| AGGAGCAG | -0.32 |
| CTCATAAC | -0.0784 |
| CAGGGTCG | -0.317 |
| AAGTATAG | 0.167 |
| CAATTATA | 0.414 |
| CGTATTAC | 0.17 |
| CATTATAG | 0.277 |

| Sequence | PBM 8-mer E-score |
| --- | --- |
| AATAATCT | 0.314 |
| AATATAGA | 0.365 |
| GTGTTATA | 0.32 |
| ACTAAATA | 0.31 |
| CATTATTA | 0.432 |
| AATATGCA | 0.264 |
| GATAGGAA | -0.0142 |
| CAGACGGA | -0.156 |
| CAGTAGCC | -0.125 |
| ATTATTCG | 0.378 |
| GCTCTTGA | -0.154 |
| AAATTATC | 0.318 |
| CAACATTA | 0.293 |
| GGTATTTA | 0.27 |
| GACCGAAA | -0.0789 |
| CTATAAAG | 0.0669 |
| AGTATGTG | 0.209 |
| ACTATTCT | 0.208 |
| GCCGCTCA | -0.105 |
| ACCCGTCG | -0.0362 |
| CCACGCGC | -0.112 |
| CATTCCCC | -0.183 |
| CTTGGTTA | 0.0108 |
| CATTACGA | 0.0396 |
| AATAAATC | 0.319 |

| Sequence | PBM 8-mer E-score |
| --- | --- |
| ATTATATA | 0.47 |
| ATGATATG | 0.199 |
| AATACAAA | 0.357 |
| AATTAAGC | 0.328 |
| ATGATCAA | 0.176 |
| GCAATAAA | 0.214 |
| TGGTTGAA | -0.0872 |
| CTCTCTAC | -0.0519 |
| GGGAACAC | -0.198 |
| ACATATAC | 0.287 |
| AAATAGGA | -0.0215 |
| ATTATGAA | 0.269 |
| CTCGCAGC | -0.11 |
| AAAAGTGA | 0.0292 |
| AAGAATAA | 0.368 |
| TTATAAAA | 0.399 |
| CTTAAAAA | 0.163 |
| GTGTAATA | 0.342 |
| TAGTAATA | 0.352 |
| AGGCACCT | -0.217 |
| AATTATCG | 0.336 |
| CTGCAGTA | 0.129 |
| GCTTTAAA | 0.249 |
| ATGTAAAA | 0.247 |
| CAAGAAAA | -0.021 |

| Sequence | PBM 8-mer E-score |
| --- | --- |
| AATTAAGA | 0.277 |
| GATATATC | 0.396 |
| AACTTAAA | 0.352 |
| ACAACTTG | 0.237 |
| TATATAGA | 0.434 |
| ACCTTATA | 0.266 |
| GTAACTCA | 0.116 |
| AACATAAT | 0.371 |
| CTCGTAAG | -0.0264 |
| AATTATCT | 0.296 |
| AATTAATT | 0.469 |
| AGATATAG | 0.208 |
| ATATACAC | 0.336 |
| CCAGTTAC | 0.14 |
| TAGTAAAA | 0.315 |
| AACAAGTA | 0.343 |
| ACGGGCCG | -0.277 |
| CTATAAAA | 0.171 |
| ATTTATAG | 0.342 |
| TAATTCAA | 0.346 |
| TCATTAAA | 0.228 |
| AACGCGTG | -0.0417 |
| AAAAGTGC | 0.142 |
| AATTACAT | 0.327 |
| AAAGTTTC | 0.296 |

| Sequence | PBM 8-mer E-score |
| --- | --- |
| GAATTAGA | 0.106 |
| ATTGCACG | 0.182 |
| GCCTGACA | -0.188 |
| TACGTGCA | 0.0131 |
| ATAATTCC | 0.254 |
| GATATTCA | 0.0985 |
| GAATATTA | 0.4 |
| ACATATAT | 0.47 |
| AAAAAAGG | 0.0491 |
| ATAATGGA | 0.238 |
| GAAATACA | 0.0961 |
| AAAGGTCA | -0.0376 |
| AGTAATTG | 0.293 |
| CCTGCTCG | -0.298 |
| GCATTTAA | 0.326 |
| AAATACTC | 0.207 |
| AAATTTAT | 0.384 |
| AAATATCG | 0.295 |
| TCTGAGAA | -0.0369 |
| AACAACTA | 0.335 |
| GCCTAATA | 0.133 |
| ATGAATAG | 0.131 |
| CACGTGCA | -0.0519 |
| AAAATTGA | 0.224 |
| AGCCGCCT | -0.243 |

| Sequence | PBM 8-mer E-score |
| --- | --- |
| GCAATTTA | 0.307 |
| GTTTATTA | 0.407 |
| AATATTCT | 0.36 |
| CACTACGA | -0.0417 |
| TAACATTA | 0.374 |
| ACATAACG | 0.183 |
| ACTTTTTA | 0.309 |
| ATTAAAAT | 0.29 |
| ACATATGG | 0.145 |
| GATAAATC | 0.137 |
| TGCAAACA | 0.106 |
| AATGTTTG | 0.212 |
| AGATAACC | -0.021 |
| ACATTAAC | 0.345 |
| ACTTTTTG | 0.122 |
| CACCCAGA | -0.158 |
| ATTTATTA | 0.434 |
| ATCCTATA | 0.189 |
| CTCTTATA | 0.289 |
| AGTACCGC | -0.108 |
| GTTATTCA | 0.236 |
| GTATATAA | 0.401 |
